According to paper PMC4336329 (PLoS ONE, 2015):
The campaign covered roughly 310,000 compounds. About 14,000 (4.5%) showed an effect of 50% or more. Effects have a minus sign here. This excerpt belongs to a sample that is enriched for strong results.

Target: human ether-à-go-go-related gene (hERG) potassium channel (human, UniProt Q12809)
Experiment: primary screen, population patch clamp on CHO cells stably expressing hERG; higher = less effect of the substance
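Further: peak tail current of the secondary pulse compared with the same well before compound.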

Chain of human ether-à-go-go-related gene (hERG) potassium channel (Q12809 whole entry, looked up): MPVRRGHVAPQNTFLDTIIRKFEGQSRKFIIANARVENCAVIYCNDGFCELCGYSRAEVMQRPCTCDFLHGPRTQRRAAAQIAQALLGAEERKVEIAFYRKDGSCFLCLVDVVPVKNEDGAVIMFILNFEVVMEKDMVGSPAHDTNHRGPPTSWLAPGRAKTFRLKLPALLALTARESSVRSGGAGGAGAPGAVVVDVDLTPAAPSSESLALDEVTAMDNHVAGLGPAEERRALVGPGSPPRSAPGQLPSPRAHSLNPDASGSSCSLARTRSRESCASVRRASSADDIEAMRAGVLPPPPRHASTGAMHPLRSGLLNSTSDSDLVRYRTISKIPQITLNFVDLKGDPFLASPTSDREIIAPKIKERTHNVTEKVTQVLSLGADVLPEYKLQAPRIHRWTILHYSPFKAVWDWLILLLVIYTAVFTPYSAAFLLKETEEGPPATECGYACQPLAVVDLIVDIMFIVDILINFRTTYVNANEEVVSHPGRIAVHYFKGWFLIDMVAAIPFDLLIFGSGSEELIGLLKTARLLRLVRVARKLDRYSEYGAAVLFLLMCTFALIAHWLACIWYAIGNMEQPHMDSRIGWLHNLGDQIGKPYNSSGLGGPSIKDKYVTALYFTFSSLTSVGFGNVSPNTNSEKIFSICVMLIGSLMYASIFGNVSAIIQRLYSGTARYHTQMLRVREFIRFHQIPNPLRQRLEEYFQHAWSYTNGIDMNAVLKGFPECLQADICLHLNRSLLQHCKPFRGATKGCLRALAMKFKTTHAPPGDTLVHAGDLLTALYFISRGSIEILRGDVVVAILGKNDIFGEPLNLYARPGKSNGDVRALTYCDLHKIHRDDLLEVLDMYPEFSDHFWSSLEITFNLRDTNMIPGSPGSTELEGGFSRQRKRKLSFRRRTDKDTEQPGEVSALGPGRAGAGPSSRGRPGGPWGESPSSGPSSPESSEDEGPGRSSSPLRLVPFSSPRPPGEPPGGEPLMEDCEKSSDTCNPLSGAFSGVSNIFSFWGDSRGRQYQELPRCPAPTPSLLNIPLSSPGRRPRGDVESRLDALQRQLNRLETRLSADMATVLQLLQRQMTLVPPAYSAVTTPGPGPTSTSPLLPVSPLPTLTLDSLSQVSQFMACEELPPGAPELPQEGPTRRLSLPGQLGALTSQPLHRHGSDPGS

Compound | hERG current change (%, negative = inhibition) at 10uM [%]
O=C(Nc1cccc([N+](=O)[O-])c1)C12CC3CC(C1)CC(n1cnc([N+](=O)[O-])n1)(C3)C2 | -67.8
Cn1c(N2CCOCC2)nc2c1c(=O)n(Cc1ccc(Cl)c(Cl)c1)c(=O)n2C | -50.5
CCOC(=O)C1(Cc2ccc(Cl)cc2)CCN(C(=O)C2=NNC(=O)CC2)CC1 | -69.6
Cc1ccc(NC(=O)COC(=O)CCc2ccc(S(=O)(=O)N3CCOCC3)cc2)cc1F | -11
COc1ccc(/C(O)=C2/C(=O)C(=O)N(CC3CCCO3)C2c2ccc(OC)c(OC)c2)cc1 (stereo not shown) | 1.45
Cc1ccc2c(c1)sc(C)[n+]2CCCS(=O)(=O)[O-] | 29.7
COc1ccc(N/C(C)=C2/C(=O)C(=O)N(CCO)C2c2ccc([N+](=O)[O-])cc2)cc1 (stereo not shown) | -67.3
COC(=O)CSc1ncnc2c(C)csc12 | 3.11
O=C(NCc1ccccc1)c1ccc(F)c(S(=O)(=O)N2CCOCC2)c1 | -17.4
COc1ccc(NC(=O)c2cc([N+](=O)[O-])ccc2N2CCCC2)cc1 | -1.73
COc1ccc(N2CCN(c3nc(NCCO)nc(N4CCOCC4)n3)CC2)cc1 | -1.07
O=C1CC(N2CCN(c3ccccn3)CC2)C(=O)N1CC(c1ccccc1)c1ccccc1 (stereo not shown) | -64
CCOC(=O)CCNC(=O)N1CCCC(CCC(=O)N(C)CCc2ccccn2)C1 (stereo not shown) | -52.3
COc1ccc(CNC(=O)c2nn(C)c3c2CS(=O)(=O)c2ccccc2-3)cc1 | -24.5
O=C(NNC(=O)c1ccc([N+](=O)[O-])o1)c1ccccc1 | -6.59
Cc1ccc(Nc2nc(N)nc(CN3CCC(C)CC3)n2)c(C)c1 | -57.8
CCOc1ccc(S(=O)(=O)N2CCOCC2)cc1NC(=O)CSCC(=O)Nc1ccc(C)cc1 | -18.2
N/C(=N\OC(=O)c1ccccc1Cl)c1ccccc1 | -16.2
COc1ccc(NC(=O)CSc2nnc(CNC(=O)COc3ccc(Cl)cc3)o2)c(OC)c1 | -12.9
Cc1ccccc1CN1CCC(n2nccc2NC(=O)c2cccnc2)CC1 | -14.6
O=C(O)CCc1ccc(-c2cccs2)n1NC(=O)c1cccs1 | 22.3
CN(Cc1ccccc1O)CC1CCCN(CCc2ccc(Cl)cc2)C1 (stereo not shown) | -76.1

Compound | hERG current change (%, negative = inhibition) at 10uM [%]
O=C(C1=C(O)C(=O)N(CCCn2ccnc2)C1c1ccc(F)cc1)c1ccco1 (stereo not shown) | 15.8
c1csc(CNc2ncnc3ccc(-c4ccoc4)cc23)c1 | -13.4
COc1ccc(CC(=O)N2CCN(c3ccc(F)cc3)CC2)cc1 | 1.52
CCN(CC(=O)NCc1cccs1)C(=O)CCCOc1ccccc1 | -35.2
COC(=O)c1cc2sc(Cl)cc2n1Cc1nc(-c2ccccc2)oc1C | 3.5
CCCCNC(=O)CC1N=C2c3ccccc3N=C(SCC(=O)Nc3cccc(OC)c3)N2C1=O (stereo not shown) | -10.6
NC(=O)CSc1n[nH]c(-c2ccco2)n1 | 24
COc1ccc(C(=O)NC2CCN(CC(=O)Nc3c(C)cccc3C)CC2)cc1OC | 18.7
Cc1cc(C(=O)NC2CCCN(Cc3ccc(Cl)cc3)C2)n(C)n1 (stereo not shown) | -16
CN(Cc1ccccc1)C(=S)Nc1ccc2nc3n(c(=O)c2c1)CCCCC3 | -78.1
COc1ccc(N2CC(C(=O)N/N=C/c3ccc(C)cc3)CC2=O)cc1 (stereo not shown) | -18.8
CC(C)C(=O)Nc1ncc(Cc2ccc(Cl)cc2)s1 | 6.53
O=C(NCCC1=CCCCC1)c1cc(-c2ccncc2)nc2ccccc12 | 6.78
CCC1CCCCN1CCNC(=O)CNS(=O)(=O)c1ccc2nc(C)sc2c1 (stereo not shown) | 10.5
COc1ccc(-n2cnnc2SCC(=O)Nc2cccc(S(=O)(=O)N3CCCCC3)c2)cc1 | -18.5
O=C(NCCOc1ccccc1)C1CCC(=O)N(Cc2ccc(Cl)cc2)C1 (stereo not shown) | -31.2
O=C(Nc1ccc(F)cc1F)c1cncc(Br)c1 | -3.88
Cc1cc(C)c2[nH]c(=O)c(CN(Cc3ccccc3)C(=S)NCCCN(C)C)cc2c1 | -52.8
Cc1cc(N)n(C2CCN(C)CC2)n1 | 1.99
O=C(CCCN1C(=O)c2ccccc2C1=O)N1CCc2ccccc2C1 | -27.2
COc1ccc(NC(=O)C2CCN(S(=O)(=O)c3cccc4cccnc34)CC2)cc1OC | 9.47
COCCNC(=O)c1noc2c1CCc1cc(OC)ccc1-2 | -6.83

Compound | hERG current change (%, negative = inhibition) at 10uM [%]
COc1cc(CN2CCCCC2)ccc1OCc1ccccc1.O=C(O)C(=O)O | -35.1
CCN(CC)CCNC(=O)Cn1cnc2sc(C)c(S(=O)(=O)N3CC(C)CC(C)C3)c2c1=O (stereo not shown) | 24.8
COc1ccc(C)cc1Nc1n[n+](-c2ccccc2)c(-c2ccc(N(C)C)cc2)s1.[Cl-] | -49.3
CCN(CC)S(=O)(=O)c1ccc(OC)c(NS(=O)(=O)c2ccc(F)cc2)c1 | -10.5
COc1ccc(C(=O)Nc2cccc(/C=C(\CCC(=O)O)c3nc4ccccc4s3)c2)cc1 | 8.59
CC(C)(C)C(=O)C[n+]1cccc(C(N)=O)c1.[Br-] | 21
COc1ccc(Cl)cc1NC(=O)CN1CCN(S(=O)(=O)c2ccc(F)cc2)CC1 | -43.8
O=C(O)c1ccc(C(=O)O)c(C(=O)c2ccccc2)c1 | 1.72
CCc1nc2ccccc2n1Cc1ccc(F)cc1 | -0.73
S=C1NC(c2ccccc2)=NCN1c1ccc(Br)cc1 | -12.9
CCn1c(=O)c(C(=O)Nc2ccccc2F)c(O)c2ccccc21 | 17.2
COc1nc(NC(C)=O)nc(C)c1Br | -1.69
CN(C)/N=C/c1ccc(OS(=O)(=O)c2ccccc2)cc1 | 8.55
Cc1ccc2c(CC(=O)N3CCOCC3)coc2c1 | 8.58
COc1ccc(COC(=O)c2c(C)nn(-c3ccccc3)c2Cl)cc1 | 4.32
CCCCCn1c(CN2CCN(c3cccc(Cl)c3)CC2)nc2c1c(=O)[nH]c(=O)n2C | -63.3
COc1ccc(-c2ccc(CNCc3ccccn3)o2)cc1Cl.Cl | -7.77
Cc1ccc(S(=O)(=O)NNC(=O)c2sccc2-n2cccc2)cc1 | -21.7
COC(=O)CCCC(=O)N1CCCC(C(=O)c2ccccc2SC)C1 (stereo not shown) | -8.08
N/C(Cc1ccc([N+](=O)[O-])cc1)=N\OC(=O)C1CCCCC1 | -3.44
CCN(CC)CC(O)COC(c1ccccc1)c1ccccc1 (stereo not shown) | -57.8
Cc1cc(NC(=O)C(C)SCC(=O)OCC(=O)N(C)c2ccccc2)no1 (stereo not shown) | -7

Compound | hERG current change (%, negative = inhibition) at 10uM [%]
Cc1ccc(NC(=O)C2CCN(S(=O)(=O)c3cccs3)CC2)cc1C | -31.1
CCOC(=O)C1(Cc2ccc(OC)cc2)CCN(C(=O)c2cncs2)CC1 | -17.6
O=C(NC(=S)Nc1ccc2cn[nH]c2c1)c1ccccc1 | -2.32
c1ccc(-c2csc3ncnc(N4CCc5ccccc5C4)c23)cc1 | -1.81
O=C(c1ccc(-c2cccc(C(F)(F)F)c2)o1)N1CCN(c2ccccc2O)CC1 | 17.1
CCCCn1c(SCC(=O)N2CCCC2)nc2cc(S(N)(=O)=O)ccc21 | 9.3
COc1cccc(O)c1CN1CCC(C(=O)Nc2ccc(Oc3cccnc3)cc2)CC1 | -47.4
O=C(NC(=S)NCCc1ccccc1)c1ccco1 | 10.2
COC(=O)c1ccc(CSc2nnc3c(n2)[nH]c2ccccc23)cc1 | -23.1
O=C(Nc1ccnn1C1CCN(Cc2cccc(O)c2)CC1)C1CCCC1 | -36.5
CC(=O)N1CCN(Cc2nc3cc(NC(=O)c4ccccc4)ccc3n2C)CC1 | 15.8
O=C(Nc1cc(Oc2ccccc2)cc([N+](=O)[O-])c1)C12CC3CC(C1)CC(n1cnc(Cl)n1)(C3)C2 | 13.9
COc1ccc(N(C(C)=O)C2C=CS(=O)(=O)C2)c(OC)c1 (stereo not shown) | 9.14
O=C(c1ccc(F)c(F)c1)N1CCCc2ccccc21 | 0.0993
Cc1cccc(-c2ncc(CN3CCC(CO)(CCCc4ccccc4)CC3)cn2)c1 | -54.1
O=C1Nc2ncccc2OC1CCCl (stereo not shown) | 6.83
O=C(Cn1c(=O)c2cccn2c2ccc(F)cc21)NCCCN1CCN(c2ccccc2F)CC1 | -50.5
COc1ccc(CCN(C(=O)c2cccc(F)c2)C2CC(=O)N(c3ccccc3)C2=O)cc1 (stereo not shown) | -38.5
C=CCSc1nc(=O)n2ccc(C)cc2n1 | -22.9
CCCCN(C)Cc1c(C)[nH]c2c(ccc3ccccc32)c1=O | -73.6
Cc1cccc2c(N)c3c(nc12)N(C)CC3.O=C(O)C(=O)O | -23.1
Cc1ccc(CSCC(=O)N(C)CC(=O)Nc2cccc(F)c2)cc1 | -17.5
